From PubChem BioAssay
Six1-Eya2 blk: inhibitors of human Six1/Eya2 interaction. Q15475+O00167. activity change, % (test concentration not listed). AlphaScreen GST-Six1/His-Eya2 binding, biochemical; active compounds read low. AID 651725. hit rate 0.56% among 360,000
Target sequence (O00167 whole entry, looked up): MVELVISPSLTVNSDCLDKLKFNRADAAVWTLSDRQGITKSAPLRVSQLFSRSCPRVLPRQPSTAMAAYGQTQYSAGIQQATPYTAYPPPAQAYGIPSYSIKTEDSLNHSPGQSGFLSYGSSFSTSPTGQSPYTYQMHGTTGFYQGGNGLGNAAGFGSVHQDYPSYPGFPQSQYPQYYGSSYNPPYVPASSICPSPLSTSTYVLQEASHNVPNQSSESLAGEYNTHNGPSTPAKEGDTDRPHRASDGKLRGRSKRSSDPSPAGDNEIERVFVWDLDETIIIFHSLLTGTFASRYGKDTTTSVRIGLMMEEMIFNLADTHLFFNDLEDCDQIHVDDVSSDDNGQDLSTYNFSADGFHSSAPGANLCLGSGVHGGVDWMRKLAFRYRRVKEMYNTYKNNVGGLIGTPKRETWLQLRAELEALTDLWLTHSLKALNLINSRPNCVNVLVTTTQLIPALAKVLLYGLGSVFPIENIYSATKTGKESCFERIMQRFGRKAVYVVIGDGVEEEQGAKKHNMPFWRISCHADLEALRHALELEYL
Target sequence (Q15475 whole entry, looked up): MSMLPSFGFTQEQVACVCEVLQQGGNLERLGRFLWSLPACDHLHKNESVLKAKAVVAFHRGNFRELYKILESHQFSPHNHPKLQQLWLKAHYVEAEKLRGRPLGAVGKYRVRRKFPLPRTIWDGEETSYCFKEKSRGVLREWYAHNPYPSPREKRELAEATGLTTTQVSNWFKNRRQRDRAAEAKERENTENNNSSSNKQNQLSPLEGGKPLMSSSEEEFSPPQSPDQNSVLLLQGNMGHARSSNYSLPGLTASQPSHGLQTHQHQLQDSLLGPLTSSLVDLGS
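GST-Six1 + His-Eya2 (5X stock: 250/500 nM); Tris pH 8.0, 300 mM NaCl, 0.05% BSA, 0.02% Tween 20; GSH donor/Ni acceptor beads; 1 h 37 °C dark; AlphaScreen readout.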
CtBP-E1A blk: CtBP/E1A binding inhibition | AlphaScreen GST-E1A/His-CtBP binding, 1536-well; active compounds read low | activity change, % (test concentration not listed) | hit rate 0.49% among 340,000 | AID 651724
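GST-E1A and His-tagged CtBP (125 nM each as 5X stock) were preincubated with pin-transferred compound for 2 h at 37 °C in the dark, then glutathione donor and nickel acceptor beads were added for 1 h before AlphaScreen reading.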
CCT chaperon mod: modulators of cytosolic chaperonin (CCT/TRiC) activity | purified chaperonin ATPase assay, HTRF ADP detection, 30 min | AID 651819 | hit rate 0.3% among 360,000 | activity change, % (test concentration not listed), hits read low; in the data active = activity change below about -30%
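We incubate TRiC, 40 or 20 nM final, with library compounds at 76 uM and 10 uM ATP for 30 min at 37 °C. ADP formed is detected with Transcreener HTRF reagents after 30 min at room temperature.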
pAkt inh: blocks phosphorylation of Akt | activity change, % for hits at 50 µM | hit rate 0.32% among 360,000 | AID 651550 | Neuro2A IGF-stimulated pAkt S473 HTRF, 20 min; active compounds read low; in the data active = activity change below about -80%; inconclusive = mostly about -51% to -80%
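Single-point screen (50 µM final compound) in Neuro2A cells stimulated 20 min with 6 nM IGF at 37 deg C. After lysis, Ser473-phosphorylated Akt read by HTRF (ex 330 nm, em 615/665 nm) as the 665/615 ratio.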
Starred values were filed as active, the others as inactive. Most compounds without a hit are left out; they make up all but 1.3% or so of the library. Cut-off read from the data, not from the text of the source, unless noted: active = activity change below about -65%; inconclusive = mostly about -30% to -63%; inactive = weaker than that. % is set by controls: 0 for no effect and ±100 for the full control effect.

For CN1CCN(S(=O)(=O)c2ccc(NC(=O)c3cccs3)cc2)CC1 the results were Six1-Eya2 blk -6, CtBP-E1A blk -2, CCT chaperon mod -1 and pAkt inh -102%*.
`O=C(Nc1cccc2ncccc12)c1cccc(F)c1` gave Six1-Eya2 blk -3, CtBP-E1A blk 8, CCT chaperon mod 0 and pAkt inh -107%*.
Screening O=C(Cn1cncn1)N/N=C/c1ccccc1O returned Six1-Eya2 blk -85*, CtBP-E1A blk -94*, CCT chaperon mod 0 and pAkt inh inactive.
Screening O=C(NCCc1ccncc1)c1ccc2nc(Cc3cccc(Cl)c3)oc2c1 returned Six1-Eya2 blk -4, CtBP-E1A blk -1, CCT chaperon mod -1 and pAkt inh inactive.
`CC(N)c1csc(Nc2ccc(C(=O)NCCO)cc2)n1` (stereo not given) gave Six1-Eya2 blk 0, CtBP-E1A blk -10, CCT chaperon mod -2 and pAkt inh inactive.
Screening COC(=O)c1ccc(NC(=O)CCN2C(=O)C3C4CCC(C4)C3C2=O)cc1 (stereo not given) returned Six1-Eya2 blk 1, CtBP-E1A blk 7, CCT chaperon mod -3 and pAkt inh inactive.
Screening COCc1c(C(=O)N/N=C\c2ccccn2)nnn1-c1nonc1N returned Six1-Eya2 blk -74*, CtBP-E1A blk -70*, CCT chaperon mod 0 and pAkt inh inactive.
Screening COc1cc(C)nc(OCCNC(=O)COc2ccc(Cl)cc2C)n1 returned Six1-Eya2 blk 3, CtBP-E1A blk -2, CCT chaperon mod -1 and pAkt inh -109%*.
Screening COc1ccc(S(=O)(=O)n2oc(=O)cc2-c2ccccc2)cc1 returned Six1-Eya2 blk -90*, CtBP-E1A blk -73*, CCT chaperon mod -2 and pAkt inh inactive.
`Cc1nnc2sc(SCC(=O)Nc3ccc(Cl)cc3)nn2c1=O` gave Six1-Eya2 blk inconclusive, CtBP-E1A blk -88*, CCT chaperon mod -3 and pAkt inh inactive.
For S=C(NCc1ccccc1)NCc1ccccc1Cl the results were Six1-Eya2 blk -3, CtBP-E1A blk -68*, CCT chaperon mod 0 and pAkt inh inactive.
Screening CCCCC(=O)N1CCCC(c2nc3c(nnn3Cc3cc(C)ccc3C)c(=O)[nH]2)C1 (stereo not given) returned Six1-Eya2 blk -2, CtBP-E1A blk -2, CCT chaperon mod -4 and pAkt inh -118%*.
Screening COc1cccc(CNC(=O)CC(NC(C)=O)c2ccccc2)c1 (stereo not given) returned Six1-Eya2 blk 1, CCT chaperon mod -1 and pAkt inh inactive.
O=C(COC(=O)COc1cccc(C(F)(F)F)c1)NC1CCCC1 was read as Six1-Eya2 blk 8, CtBP-E1A blk -7, CCT chaperon mod -2 and pAkt inh inactive.
For COc1cccc(C(=S)N2CCCC2)c1OC the results were Six1-Eya2 blk 0, CCT chaperon mod 2 and pAkt inh inactive.
`CCOc1ncccc1C(=O)Nc1nnc(C2CC2)s1` gave Six1-Eya2 blk -1, CtBP-E1A blk -1, CCT chaperon mod -30* and pAkt inh inactive.
`C/C(=N\Nc1nc2ccccc2s1)c1ccc(Br)s1` gave Six1-Eya2 blk -19, CtBP-E1A blk -7, CCT chaperon mod -3 and pAkt inh inactive.
Screening COCCCC1CCN(C(=O)C2CCC(=O)N(Cc3ccccc3F)C2)CC1 (stereo not given) returned Six1-Eya2 blk 8, CtBP-E1A blk 17, CCT chaperon mod -1 and pAkt inh inactive.
For COc1ccc(NC(=O)N(C)C[C@H]2Oc3c(NC(=O)C4CC4)cccc3C(=O)N([C@H](C)CO)C[C@@H]2C)cc1 the results were Six1-Eya2 blk 5, CtBP-E1A blk -2, CCT chaperon mod 1 and pAkt inh inactive.
Screening c1ccc(-c2nnc(-c3ccccn3)nc2NC2CCCCC2)cc1 returned Six1-Eya2 blk -84*, CtBP-E1A blk -95*, CCT chaperon mod 3 and pAkt inh inactive.
Screening COc1ccc(C(=O)NCC(=O)OCc2c(Cl)cccc2Cl)cc1OC returned Six1-Eya2 blk -9, CtBP-E1A blk 12, CCT chaperon mod -1 and pAkt inh inactive.
For Cc1ccc(C(=O)NN2C(=O)/C(=C/c3cccn3C)SC2=S)cc1 the results were Six1-Eya2 blk -69*, CtBP-E1A blk inconclusive, CCT chaperon mod -4 and pAkt inh inactive.
`O=C(c1cccc(Cl)c1)c1nn(-c2ccccc2)c(=O)cc1C(F)(F)F` gave Six1-Eya2 blk inconclusive, CtBP-E1A blk -73*, CCT chaperon mod -5 and pAkt inh inactive.
Screening O=S(=O)(c1cccs1)N1CCN(C/C=C/c2ccccc2)CC1 returned Six1-Eya2 blk -12, CtBP-E1A blk -3, CCT chaperon mod -3 and pAkt inh -118%*.
Screening CCOC(=O)c1nnc(-c2ccccc2)nc1Sc1ccccc1Cl returned Six1-Eya2 blk 5, CtBP-E1A blk 13, CCT chaperon mod -2 and pAkt inh inactive.
CCOc1ccc(Cn2c(O)cc(=O)[nH]c2=O)cc1 was read as Six1-Eya2 blk 1, CtBP-E1A blk 7, CCT chaperon mod -2 and pAkt inh -117%*.
C=CCn1c(C)cc(C(=O)CSc2nc3ccccc3[nH]2)c1C was read as Six1-Eya2 blk -12, CtBP-E1A blk -8, CCT chaperon mod 0 and pAkt inh inactive.
Screening CC(=O)c1ccc(C(=O)N2CCC(n3nccc3NC(=O)C3CC3)CC2)cc1 returned Six1-Eya2 blk -3, CtBP-E1A blk 5, CCT chaperon mod 1 and pAkt inh inactive.
Screening O=C(NCCCNC(=O)c1ccccn1)c1ccc(Cl)cc1 returned Six1-Eya2 blk 2, CtBP-E1A blk 3, CCT chaperon mod 0 and pAkt inh inactive.
For CCOCc1nnc(NC(=O)c2ccco2)s1 the results were Six1-Eya2 blk 3, CtBP-E1A blk 9, CCT chaperon mod 2 and pAkt inh -123%*.
O=C(CSc1ccc2nnc(-c3cccnc3)n2n1)Nc1cccc(F)c1 was read as Six1-Eya2 blk -26, CtBP-E1A blk inconclusive, CCT chaperon mod -12 and pAkt inh inactive.
Screening O=C(CSc1nnc(Cc2cccs2)n1-c1ccccc1)NCc1ccc2c(c1)OCO2 returned Six1-Eya2 blk 0, CtBP-E1A blk 3, CCT chaperon mod -1 and pAkt inh -85%*.
For COCCNC(=O)C1(C)CCCN(Cc2ccc(OC)cc2)C1 (stereo not given) the results were Six1-Eya2 blk 5, CtBP-E1A blk 6, CCT chaperon mod 0 and pAkt inh inactive.
For CCN(CC)CCCNc1cc2n(c(=O)n1)CCc1cc(OC)c(OC)cc1-2 the results were Six1-Eya2 blk -80*, CtBP-E1A blk -69*, CCT chaperon mod 1 and pAkt inh inactive.
Screening COc1ccc(C(NC(=O)c2cccnc2)c2cc(Cl)c3cccnc3c2O)cc1OC (stereo not given) returned Six1-Eya2 blk -91*, CtBP-E1A blk -92*, CCT chaperon mod 2 and pAkt inh inactive.
